The text below walks through data of PubChem BioAssay (NCI).

SMILES strings stand for the structures. This is part of a sample that, as a whole, favours compounds with a hit. Of some 79,000 tested, about 15% had one in any assay. Values without a mark were called inactive. The source made the active and inactive calls. Rule as the data show it: active = growth inhibition above about 70%; inactive = the rest.

The assay in a line: NCI Yeast Anticancer Drug Screen. Data for the cln2 rad14 strain (AID 165).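 Also: 0% = growth equal to vehicle treated cultures.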 The conditions noted are these: S. cerevisiae cln2 rad14 strain, at 50.0 µM, active compounds read high. The procedure: Growth inhibition of yeast strains with defined genetic alterations is measured as a screen for potential anti-cancer activity. Selected strains with alterations in DNA damage repair or cell cycle control were exposed to compounds and growth inhibition was measured relative to vehicle treated controls. The strain used in this assay is cln2 rad14
Regarding `CC1=NN(C(=O)c2ccc(Cl)cc2)C(=O)C1N=Nc1ccc(S(=O)(=O)Nc2ccccn2)cc1` (stereo not given), the growth inhibition is 20.2%. To `CCN(CC)C(C)(C)C(=O)/C=C/c1ccc(OC)cc1` belongs 12.7%; to `CCCCNc1nc(C#N)c(N)s1`, 11.3%. The same measure for `CCCCNC(=O)/N=C/c1c(O)c2ccccc2oc1=O`: -1.5%; for `CCCCN1CCNC1=S`: -10.6%; for `CCOC1(c2ccccc2)CCNCC1`: 15.7%.

Take `CCC(C)NC(=O)c1cccc2c1-c1ccccc1C2=O` (stereo not given): the growth inhibition was 1.4%. As to `COc1ccc(/C=N/N2CN(C(CC(N)=O)C(=O)O)P(Nc3ncccn3)N=C2N)cc1OC` (stereo not given), the growth inhibition is -20.9%. The same measure for `O=C(Cn1nnc(N2CCCCC2)n1)N/N=C/c1ccccc1O`: -10.8%. In the case of `Cc1ccc(NC(=O)Oc2ccccc2C(=O)OCc2ccccc2)cc1`, the growth inhibition is 20.1%. The same measure for `O=C(O)c1cc(Cl)ccc1-c1ccc(Cl)cc1C(=O)Nc1ccc2c(c1)Cc1cc(Cl)cc(Cl)c1-2`: 97.2% (active). The same measure for `c1ccc(CC2(Cc3ccccc3)SCCS2)cc1`: 1.15%. The same measure for `CCOC(=O)c1sc(SC)nc1NC(=O)c1ccc(Cl)cc1`: 0.7%; for `COc1ccc(CNc2cnc3ccc(N)cc3n2)cc1OC`: 5.55%; for `O=C1c2ccccc2C(C2N=Nc3ccccc32)c2ccccc21` (stereo not given): 26.1%.

Regarding `COc1ccc(C2=CN(S(=O)(=O)c3ccc(C)cc3)CCc3ccccc32)cc1`, the growth inhibition is -59.8%.

As to `CCCCCCCCCCCCCCCCCC(=O)N/N=C\c1ccc(O)c(OC)c1`, the growth inhibition is -56.8%. For the molecule `C[n+]1nc2ccccc2c(=Nc2ccccc2[N+](=O)[O-])[n-]1`, the growth inhibition was 14.1%. With `COC1OC(COC(=O)c2ccccc2)C(SC(=O)c2ccccc2)C1OC(=O)c1ccccc1` (stereo not given), the growth inhibition was -2%.

For the molecule `C/C=C/C(=O)Nc1cc(Cl)ccc1C`, the growth inhibition was -52.1%. The same measure for `O=c1oc2ccc3ccccc3c2c2c1CCCCC2`: -22.1%; for `CCN(CC)Cc1cc(Nc2nc(/C=C/c3ccccc3)nc3ccccc23)ccc1O`: 13.9%. To `CON(C)c1nc2ccccc2o1` belongs -16.8%; to `CCN(CC)CCOC(=O)C(c1ccccc1)C1C=CCCC1` (stereo not given), -1.15%. For `CN(C)c1nc(=S)c2cn[nH]c2[nH]1`, the growth inhibition is -21.8%. With `O=c1[nH]c(=S)[nH]c2c1CN(CCCN1CCOCC1)CN2`, the growth inhibition was 3.2%. The same measure for `CC(C)COC(=O)c1cc(O)[nH]c(=O)c1`: -40.1%; for `Cc1[nH]c2cc([N+](=O)[O-])ccc2c1C`: 21.8%; for `c1cnc2cccnc2c1`: -6.15%. The same measure for `CC(CCc1nc2ccccc2[nH]1)c1nc2ccccc2[nH]1` (stereo not given): 18.1%; for `Cn1c(=O)c2c(nc(N(CCN(N=O)c3nc4c(c(=O)n(C)c(=O)n4C)n3C)N=O)n2C)n(C)c1=O`: -0.3%.

In the case of `Cc1cccc(C=NC23CC4CC(CC(C4)C2)C3)c1`, the growth inhibition was -30.7%. As for `c1ccc(CCNCc2ccc(CNCCc3ccccc3)cc2)cc1`, the growth inhibition was 5.05%.

Regarding `COC(=O)C=Cc1ccc2nncnc2c1` (mixture of isomers), the growth inhibition was 17.1%.

For the molecule `CN(C)CCC(=O)c1cccc(O)c1`, the growth inhibition was -37.6%.

For `O=C(NCCCl)Nc1[nH]c(=O)ncc1Cl`, the growth inhibition was -30.6%.

Consider `CC(O)C(N=Cc1ccccc1[O-])C(=O)[O-].CC(O)C(N=Cc1ccccc1[O-])C(=O)[O-].[Co+2]` (stereo not given), for which the growth inhibition was 4.4%. To `COc1ccc(C(=O)Nc2c(N)ncnc2N)cc1` belongs -3.6%; to `O=C(O)CSc1nc2ccc(N3C(=O)C4C5C=CC(C5)C4C3=O)cc2s1` (stereo not given), 11.3%; to `CC1=CCC(C(C)(C)OCCCO)CC1` (stereo not given), 10.7%.
